Compound activity from PubChem.
Rows were chosen to be rich in hits. Some 18% of all compounds tested hit in one or more screens of this group.
TDP1 cell CPT = qHTS for Inhibitors of human tyrosyl-DNA phosphodiesterase 1 (TDP1): qHTS in cells in presence of CPT | chicken DT40 Tdp1-/-;hTDP1 cells + 20 nM CPT, ATP luminescence, 48 h | Potency, µM (series often up to 46.2 µM), for the others: at the highest dose activity change, negative = growth inhibition, usual class: inhibitors | 12% of 420,000 active | AID 686979, 2013; also: potency is read from the fitted curve at half-maximal effect; % is scaled to controls: 0 for no effect and ±100 for the full control effect; nearly all actives have a fitted effect of over 55% in size
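Cell growth measured by CellTiter-Glo luminescence after a minimum 48 h, 37 C compound exposure with 20 nM CPT in Tdp1-knockout DT40 cells stably expressing hTDP1, seeded 400/well; qHTS titration format.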
TDP1 inh = qHTS Assay for Inhibitors of Tyrosyl-DNA Phosphodiesterase (TDP1); Tyrosyl-DNA phosphodiesterase 1 (Homo sapiens), Q9NUW8; recombinant TDP1, AlphaScreen DNA substrate cleavage; Potency, µM (titrated, usually from 130 µM), without a hit: top-dose activity change, negative = inhibition, most hits filed as inhibitors; 0.28% of 350,000 active; also: potency is read from the fitted curve at half-maximal effect; % is scaled to controls: 0 for no effect and ±100 for the full control effect; nearly all actives have a fitted effect of over 40% in size
Target sequence (Q9NUW8 whole entry, looked up): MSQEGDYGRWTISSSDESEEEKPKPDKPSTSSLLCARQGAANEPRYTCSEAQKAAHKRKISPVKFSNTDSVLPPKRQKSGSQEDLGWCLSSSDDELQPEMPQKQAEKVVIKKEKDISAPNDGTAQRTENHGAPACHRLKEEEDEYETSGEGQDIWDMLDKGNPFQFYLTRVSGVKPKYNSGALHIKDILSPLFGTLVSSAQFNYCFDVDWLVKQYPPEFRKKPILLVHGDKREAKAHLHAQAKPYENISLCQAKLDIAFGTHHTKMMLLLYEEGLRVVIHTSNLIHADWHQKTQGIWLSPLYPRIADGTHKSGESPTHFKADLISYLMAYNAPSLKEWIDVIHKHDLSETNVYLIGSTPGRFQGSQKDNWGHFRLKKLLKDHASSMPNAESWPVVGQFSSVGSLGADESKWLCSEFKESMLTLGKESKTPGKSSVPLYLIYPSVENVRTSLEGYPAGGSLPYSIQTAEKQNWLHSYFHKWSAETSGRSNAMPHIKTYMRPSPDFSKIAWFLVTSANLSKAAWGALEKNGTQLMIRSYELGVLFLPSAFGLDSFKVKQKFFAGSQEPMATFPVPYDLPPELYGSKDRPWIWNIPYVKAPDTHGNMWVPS
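AlphaScreen read-out: signal falls as enzyme removes the 3' tyrosine-FITC from a 5'-biotinylated DNA oligo (15 nM, 5 min, RT). Enzyme was E. coli-made recombinant Tdp1 at 1 nM, exposed to compound for 15 min beforehand; beads 10 ug/ml, 10 min.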
TGFb inhibitor = qHTS for Inhibitors of TGF-b | HepG2 CAGA-GFP TGF-b/SMAD3 reporter, GFP fluorescence, 18 h; TGF-beta stimulated, 500 pg/mL final | Potency, µM (doses to about 46.1 µM), without a hit: at the top dose activity, negative = inhibition, most hits filed as inhibitors | 1.2% of 410,000 active | AID 588855, 2011; also: potency is read from the fitted curve at half-maximal effect; % is scaled to controls: 0 for no effect and ±100 for the full control effect; nearly all actives have a fitted effect of over 65% in size
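Inhibition was scored as loss of TGF-beta-induced (500 pg/mL final, 18 hours, 37 degrees C) GFP in HEPG2 cells carrying a CAGA-GFP reporter, in DMEM with 1% FBS. Well GFP was summed per cell; Activity was normalised to unstimulated and stimulated DMSO wells, then concentration-response fitting.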
HepG2 viability = qHTS for Inhibitors of TGF-b: Cytotox Counterscreen. Potency, µM (doses to about 46.1 µM), inactives show at the top dose activity change, negative = cytotoxicity, most hits filed as cytotoxic. HepG2 CAGA-GFP viability, ATP luminescence, 18 h. 0.76% of 410,000 active; also: potency is read from the fitted curve at half-maximal effect
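CellTiter-Glo luminescence gave cytotoxicity after 18 hours at 37 degrees C. The cells were HepG2 CAGA-GFP in 1% FBS DMEM, stimulated with 500 pg/mL TGF-beta after compound addition. %Activity was normalised to no-cell wells (complete cell-killing) and DMSO (no toxicity), and curves were fitted and classified.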
IL1B secr inh = qHTS for Inhibitors of Inflammasome Signaling: IL-1-beta AlphaLISA Primary Screen; THP-1 LPS/ATP IL-1B secretion, AlphaLISA, 16 h; active compounds read low; activity change, % at 57.5 µM; 4.7% of 360,000 active; AID 743279, 2014; in the data active = activity change below about -50%; inconclusive = mostly about -30% to -49%; also: % is scaled to controls: 0 for no effect and ±100 for the full control effect
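THP-1 cells pretreated 1 hr with compounds (up to 57.5 uM final), then stimulated with LPS (250 ng/mL final) plus ATP (1.25 mM final); secreted IL-1B measured by AlphaLISA after 16 hr, decreased signal indicating inhibition.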
DT40 TDP1 no CPT = qHTS for Inhibitors of human tyrosyl-DNA phosphodiesterase 1 (TDP1): qHTS in cells in absence of CPT; DT40 Tdp1-/- hTDP1 cells, no CPT, ATP luminescence, 48 h; Potency, µM (series often up to 46.2 µM), for the others: at the highest dose activity change, negative = growth inhibition, actives largely listed as inhibitors; 15% of 420,000 active; AID 686978, 2013; also: potency is read from the fitted curve at half-maximal effect; % is scaled to controls: 0 for no effect and ±100 for the full control effect; nearly all actives have a fitted effect of over 55% in size
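Seeded 400 DT40-hTDP1 cells/well (vehicle DMSO, no 20 nM CPT); pinned compounds; ≥48 hr at 37 °C; CellTiter-Glo luminescence as viability measure.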
Numbers without * were called inactive; u = inconclusive; x = not tested or not shown; [ ] = another dose, or the depositor's remark. Unless noted, calls follow the shape of the dose curve; as a rule, active = well fitted curve in the direction sought with a large enough effect; inconclusive = small, poorly fitted or top-dose-only effect, or another doubt; inactive = no such curve, though single readings can be large; an effect the other way counts as inactive or inconclusive.

SMILES	TDP1 cell CPT	TDP1 inh	TGFb inhibitor	HepG2 viability	IL1B secr inh	DT40 TDP1 no CPT
CCN=C1S/C(=C\c2ccc(OCC)c(OC)c2)C(=O)N1CC	u	-2%	5%	-9%	-51*	21µM*
OCCNc1nc(Nc2ccccc2O)nc(N2CCCC2)n1	x	x	-28%	12%	x	x
COc1ccc2c(c1)C(=O)C(=O)N2CC1COc2ccccc2O1 (configuration not stated)	1µM*	x	u	-31%	-11	0.58µM*
COc1ccc(C(C)(NC(C)=O)c2nc(-c3ccncc3)cs2)cc1 (configuration not stated)	-8%	x	0%	-3%	16	-7%
CCc1ccccc1NC(=O)c1cc(-c2ccc(Cl)s2)nc2ccccc12	u	-9%	-1%	-16%	x	u
Cc1ccccc1OCc1nc2ccccc2c(=O)n1/N=C/c1cn[nH]c1-c1ccccc1	u	9%	u	-44%	-53*	21µM*
COc1cccc(-c2ccc3ncnc(NCc4ccccc4OC)c3c2)c1	u	5%[56.1 µM]	x	x	x	15µM*
CCCCc1c(-c2ccccc2OC)ncn1CCc1cccc(OC)c1	15µM*	x	x	x	-69*	18µM*
Cc1ccnc(NC(=O)c2ccc3c(c2)NC(=O)C(C)S3)c1 (configuration not stated)	-22%	-5%	-8%	-7%	-14	u
Cc1cccc(NC(=O)CN(CC2CCCO2)C(=O)c2ccc(S(C)(=O)=O)cc2)c1C (configuration not stated)	1%	7%	13%	-1%	-3	21%
COc1cc2cc(CN(CCc3ccccc3C)C(=S)NCCCN3CCOCC3)c(=O)[nH]c2cc1OC	u	x	1%	0%	x	u
Cn1c(=O)n(CCc2ccccc2)c(=O)c2c1nc1n2CCCN1Cc1ccccc1	u	-1%	-19%	-33%	-18	13µM*
CCc1ccc(-c2nc(CN3CCC(C(=O)NCc4ccc(F)cc4)CC3)c(C)o2)cc1	u	4%	15%	-3%	-19	u
Cc1cc2nc(C)c(Cc3ccccc3)c(=O)n2[nH]1	-9%	2%	u	13%	-11	-24%
CCOC(=O)Cn1c(=O)n(CC2CCCO2)c2nc(-c3ccc(C)cc3)nc(C(N)=O)c21 (configuration not stated)	x	2%	7%	5%	x	x
Cc1ccc2c(NCc3ccco3)nc(NC(C)C)nc2c1	u	x	x	x	-111*	u
Cc1ccc(C)c(S(=O)(=O)N2CCN(C(=O)CCNC(=O)c3ccc(Br)cc3)CC2)c1	23µM*	0%	-23%	0%	-17	21µM*
Cc1cccc(C(=O)Nc2cccc(OCc3cc(=O)n4cc(C)sc4n3)c2)c1	u	6%	-32%	3%	x	u
CCCCCC(O)(c1ccc(OCC)cc1)C(CN1CCOCC1)c1ccccc1 (configuration not stated)	u	x	0%	-3%	-85*	16µM*
CC(C)(C)NC(=O)c1oc2ccccc2c1COc1ccccc1	u	-3%	-20%	-1%	12	13µM*
CCN(c1ccccc1)S(=O)(=O)c1ccc2[nH]cc(C(=O)NCCOC)c(=O)c2c1	u	-2%	0%	-12%	28	u
CCOC(=O)c1ccc(N2C(=O)c3[nH]nc(-c4ccc(C)cc4)c3C2c2cccc(F)c2)cc1 (configuration not stated)	23µM*	5%	u	11µM*	x	u
CCOC(=O)c1c(NC(=O)c2ccco2)sc2c1CCCC2	u	0%	7%	-15%	17	u
Cc1ccccc1C(=O)N1CCc2cc(-c3csc(NC(=O)CN4CCCC4)n3)ccc21	u	x	u	-22%	22	u
Clc1ccccc1OCc1nnc(-c2ccccc2)o1	-13%	-5%	-1%	-17%	-17	u
SMILES	TDP1 cell CPT	TDP1 inh	TGFb inhibitor	HepG2 viability	IL1B secr inh	DT40 TDP1 no CPT
CCCc1nnc(NC(=O)CCC(=O)N2CCN(Cc3ccccc3)CC2)s1	-19%	-1%	-8%	-8%	46	14%
COc1ccc(CCNC(=O)CSc2nc3ccccc3nc2Cc2ccc(Cl)cc2)cc1OC	-25%	3%	20%	-6%	x	-21%
CCOc1cc(/C=C2\C(=O)N(CCC#N)N=C2C)ccc1OCC(N)=O	-24%	5%	9%	10%	9	-5%
COc1ccc(C(=O)N(Cc2ccccc2)Cc2ccco2)c(O)c1	x	0%	x	x	x	x
C=CCNc1n[nH]c(=S)s1	5.2µM*	x	u	-36%	-13	2.6µM*
C/C(=N\NC(=O)c1ccc(O)cc1)c1cccc(NC(=O)c2ccccc2C)c1	u	4%	2%	4%	-7	23µM*
C=CCN1C(=O)C(CC(C)C)NC1=S (configuration not stated)	16%	-7%	x	x	x	-13%
O=C(Nc1cccc(Cl)c1)c1ccc(F)c(S(=O)(=O)N2CCC3(CC2)OCCO3)c1	15µM*	5%	u	-30%	x	13µM*
O=C(Nc1ccc2c(c1)OCCO2)C(c1cc2ccccc2o1)N1CCN(C/C=C/c2ccccc2)CC1 (configuration not stated)	15µM*	x	u	-20%	13	16µM*
